# Laboratory results published in PubChem BioAssay AID1986 (Sanford-Burnham Center for Chemical Genomics, 2009).
# About 890 (0.31%) of roughly 290,000 compounds were called active. Cut-off read from the data, not from the text of the source: active = inhibition mostly above about 52% (no sharp cut-off); inactive = mostly below about 76%. What follows is part of a selection rich in actives, with near analogues and random picks from the rest.
# Assay: inhibitors of HIV fusion peptide binding, primary screen, biochemical, uHTS, fluorescence dequenching (AID 1986)
# Conditions: cell-free peptide binding, 30 min, stronger effect = higher value
# [1] = measured here: repeat confirmation average inhibition, at 18.6 µM
Compound,inhibition (at 20 µM),inhibition [1] [%]
COc1cccc(-c2c(C(=O)N/N=C/c3cccnc3)nnn2-c2nonc2N)c1,-0.9% (inactive),
Cc1cc(C)c2nc(-c3ccccn3)cc(C(=O)Nc3ccc(S(=O)(=O)Nc4onc(C)c4C)cc3)c2c1,70.5% (active),
O=C(CCCl)Nc1cc(SCCO)cc([N+](=O)[O-])c1,0.1% (inactive),
O=C1c2cccc3c(N4CCCCC4)ccc(c23)C(=O)N1c1ccc(O)cc1,146% (inactive),
CC(C)C1/C(=N/O)CC(c2ccccc2)NC1c1ccccc1 (configuration not stated),0% (inactive),
CCc1nnc(NC(=O)c2ccc(OCc3c(C)noc3C)c(OC)c2)s1,0.8% (inactive),
COc1ccc(CCNS(=O)(=O)c2cccc3nsnc23)cc1OC,0.3% (inactive),
COc1cc(/C=C2\S/C(=N/S(=O)(=O)Cc3ccccc3)NC2=O)c([N+](=O)[O-])cc1OC,25.9% (inactive),
Cc1ccc(C2C(C#N)=C(N)SC(N)=C2C#N)cc1,-0.7% (inactive),
Cc1ccc(NC(=O)C2CCN(S(=O)(=O)c3ccc4c(c3)CCCC(=O)N4)CC2)c(Br)c1,1.8% (inactive),
CCN1CCN(Cc2c(O)ccc3c2O/C(=C\c2ccc(C)cc2)C3=O)CC1,40.1% (inactive),
CCN(CC)S(=O)(=O)c1ccc(O)c(C(=O)OCC(=O)Nc2ccc(OC(F)(F)F)cc2)c1,-1.8% (inactive),
Cn1cccc1/C=C1\CC(C(C)(C)C)C/C(=C\c2cccn2C)C1=O (configuration not stated),2.7% (inactive),
O=C(Nc1nnc(C2CC2)s1)C1COc2ccccc2O1 (configuration not stated),-2.5% (inactive),
COc1cc(/C=C(\C#N)C(=O)c2c[nH]c3ccccc23)cc(OC)c1O,62.6% (active),
Cc1cc(/C=C2\SC(=S)N(Cc3ccco3)C2=O)c(C)n1-c1ccccc1,43.7% (inactive),
O=[N+]([O-])c1ccc(N2N=C(c3ccccc3)CC2c2ccccc2O)cc1 (configuration not stated),38.9% (inactive),
O=C(CNC(=O)c1ccccc1F)NC1CC1,-0.1% (inactive),
Cc1ccc(N2C(=O)c3ccc(C(=O)O)cc3C2=O)c(C)c1,-0.3% (inactive),
O=C(O)/C=C/c1cccc(NC(=O)Nc2ccc([N+](=O)[O-])cc2)c1,1.6% (inactive),
O=C(O)CCCN1C(=O)/C(=C\c2ccccc2OCc2ccccc2)SC1=S,63.8% (inactive),37.2
O=C(O)CCCN1C(=O)/C(=C/c2cn(-c3ccccc3)nc2-c2cccs2)SC1=S,79.6% (active),142
Cc1ccc(/C=C(\C#N)C(=O)NCC2CCCO2)o1 (configuration not stated),0.2% (inactive),
COc1ccc(C2CC(=O)c3cnc(NC(=O)c4cccc(OC)c4)nc3C2)cc1 (configuration not stated),5.8% (inactive),

Compound,inhibition (at 20 µM),inhibition [1] [%]
O=C(O)c1cccc(N2C(=O)/C(=C/c3ccc(SCc4ccc(Cl)cc4)o3)SC2=S)c1,63% (active),
CCN(CC)C(=O)Cn1cc(S(=O)(=O)CC(=O)Nc2cc(OC)ccc2OC)c2ccccc21,-1.7% (inactive),
CCOc1cc(/C=N\Nc2ccc([N+](=O)[O-])cc2)ccc1OCC(=O)Nc1ccc(C)c(C)c1,88.4% (active),94.3
NC(=O)N/N=C/c1c(Sc2nnnn2-c2ccccc2)nc2ccccn2c1=O,0% (inactive),
NC(=S)Nc1ccc(Cl)cc1Cl,-1.7% (inactive),
O=C(N/N=C/c1ccc(-c2ccc(Cl)c(C(=O)O)c2)o1)c1cc2c(ccc3ccccc32)o1,50.3% (active),
O=S(=O)(O)c1cccc2c(N=Nc3ccc(O)c4ncccc34)cccc12,64.9% (active),
CCN(CC)c1ccc(NC(=O)COC(=O)/C=C/c2nc3ccccc3s2)cc1,-1.3% (inactive),
C[C@H](NC(=O)c1nc[nH]c1C(=O)NC(c1ccccc1)c1ccccc1)C(=O)OCc1ccccc1,2.7% (inactive),
CC(=O)Nc1ccc(NS(=O)(=O)c2cc([N+](=O)[O-])ccc2C)cc1,0.5% (inactive),
CN(C(=O)c1ccc(S(=O)(=O)N(C)C)cc1)c1ccc2ccccc2c1,-2% (inactive),
COc1ccc(/C=N/NC(=O)c2cccc([N+](=O)[O-])c2)cc1OC(=O)c1ccc(C)cc1,-0.7% (inactive),
CC1=CC(=O)c2ccccc2C1=O,-2.1% (inactive),
CCN1CC=C2C(C#N)=C(N)C(C#N)(C#N)C(CCc3ccccc3)C2C1 (configuration not stated),-0.3% (inactive),
COc1cc2ccccc2cc1C(=O)NC(=S)Nc1ccc(C(=O)O)cc1,53.8% (inactive),2.1
O=C1/C(=C/c2ccco2)SC(=S)N1C1CCS(=O)(=O)C1 (configuration not stated),39.9% (inactive),
Cc1cc(C)c2c(c1)NC(c1cc3c(cc1Br)OCO3)C1CC=CC21 (configuration not stated),7.4% (inactive),
O=C(N/N=C/c1cc(Br)ccc1O)c1ccncc1,3.3% (inactive),
O=C(N=c1ccn(-c2nc3ccccc3nc2NS(=O)(=O)c2ccccc2)cc1)c1ccccc1Cl,24.6% (inactive),
Cc1ccc(C(=O)NN2C(=O)/C(=C/c3cccn3C)SC2=S)cc1,24.4% (inactive),
Cc1ccn2c(Nc3ccccc3)c(-c3ccccn3)nc2c1,-2.6% (inactive),
CC(C)N1CC=C2C(C#N)=C(N)C(C#N)(C#N)C(c3ccccc3)C2C1 (configuration not stated),86.9% (active),
O=C1NC(=S)S/C1=C\c1ccc(SCc2ccco2)o1,53.5% (active),
CCOc1ccc2nc(NC(=O)CSc3ccc(Cl)cc3)sc2c1,-1.6% (inactive),

Compound,inhibition (at 20 µM),inhibition [1] [%]
Cc1ccc2[nH]cc(/C=C/c3cc[n+](C)cc3)c2c1,160% (inactive),
CC(/C=C1\SC(=S)N(CC(=O)O)C1=O)=C\c1ccccc1,35.8% (inactive),
Cc1ccc(C(=O)N2CCCC(Nc3cccc(F)c3)C2)cc1N1CCNC1=O (configuration not stated),0% (inactive),
Cc1ccc(C(=O)CC(C(=O)O)n2cncn2)cc1 (configuration not stated),1.7% (inactive),
CCN(CC)c1ccc2c(c1)oc(=O)c1c(Cl)cc(=O)oc12,106% (active),164
COc1ccc(CC(=O)N/N=C/c2ccc(-c3cccc(C(=O)O)c3)o2)cc1OC,28.8% (inactive),
Cc1ccc(OCCNS(=O)(=O)c2cccs2)cc1,-0.8% (inactive),
CC1(C)Cc2nc3sc4c(N5CCCC5)nnnc4c3cc2CO1,0.1% (inactive),
O=C(CN(Cc1ccc(F)cc1)C(=O)CNS(=O)(=O)c1ccc(F)cc1)NCc1ccco1,1.3% (inactive),
COc1ccccc1C(CNc1nc(C(F)(F)F)nc2ccccc12)N(C)C (configuration not stated),1.8% (inactive),
C=C1CN(CC(=O)OC)S(=O)(=O)c2ccccc21,0.8% (inactive),
CC1=C/C(=C/N(C)C)C(=O)O1,5.9% (inactive),
CN1CC=C2C(C#N)=C(N)C(C#N)(C#N)[C@H](c3cccs3)[C@H]2C1,25.9% (inactive),
O=C(/C=C/c1ccco1)Nc1cccnc1Cl,7.4% (inactive),
CCOC(=O)c1ccc2c(c1)C1C=CCC1C(C(=O)O)N2 (configuration not stated),66.5% (inactive),40.8
O=[N+]([O-])c1ccc(/C=C/C2=NN(c3ccccc3)C(c3ccco3)C2)cc1 (configuration not stated),35% (inactive),
Nc1c(-c2cccc(Cl)c2)cnn1-c1ccccc1,-1.8% (inactive),
CC1=NN(c2ccc(C)cc2C)C(=O)C1C(c1ccccc1O)C1C(=O)N(c2ccc(C)cc2C)N=C1C (configuration not stated),3.7% (inactive),
Cc1cc(NC(=O)CSCC(=O)N(c2cccc(Cl)c2)C(C(=O)NC2CCCCC2)c2ccc(O)c(O)c2)no1 (configuration not stated),11.2% (inactive),
N#C/C(=C\c1ccc(-c2nc3ccccc3s2)o1)C(N)=O,2.1% (inactive),
CSC1=NSC2=NC(=O)/C(=C/c3coc4ccccc4c3=O)C(=N)N12,91.2% (active),
COc1ccccc1N1C(=O)C2C(C(=O)c3ccccc3)=NN(c3ccc(C)cc3)C2C1=O (configuration not stated),85.1% (active),102
Cc1sc2ncnc(SCc3ccc(C(=O)O)cc3)c2c1C,9.5% (inactive),
COc1ccccc1N=Nc1c(O)[nH]c2ccc(Br)cc12,74.7% (active),70.2

Compound,inhibition (at 20 µM),inhibition [1] [%]
Cc1ccc(CS(=O)(=O)Cc2ccc(C(=O)NCCc3ccccc3)o2)cc1,0.5% (inactive),
Cc1cccc(N=C2NC(=O)S/C2=C\c2ccco2)c1,71.9% (active),
COc1cccc(NC(=O)Cc2c(O)c3ccccc3[nH]c2=O)c1,-2.3% (inactive),
COc1cccc2c(C)c(C(=O)O)[nH]c12,67.9% (active),
Cc1ccc(/C=C2\SC(=S)N(C3CCS(=O)(=O)C3)C2=O)o1 (configuration not stated),25.1% (inactive),
O=C(OCCN1C(=O)c2cccc3c(N4CCOCC4)ccc(c23)C1=O)c1ccc(Cl)cc1,149% (inactive),
Cc1ccc2nc(/C(C#N)=C/c3ccc(-c4ccccc4C(=O)O)o3)[nH]c2c1,94.3% (active),63.8
Cn1cc(CN2CCN(CC(C)(C)C)C(CCO)C2)c2ccccc21 (configuration not stated),2.5% (inactive),
O=C(NCc1cccs1)C1CC(=O)N(c2ccccc2)C1 (configuration not stated),-2.2% (inactive),
CCN(CC)c1ccc2c(Cl)cc(=O)oc2c1,3.7% (inactive),
COc1ccccc1NC(=O)CCCc1nc(-c2ccc(OC)c(OC)c2)no1,-1% (inactive),
COc1ccc(-c2csc(NC(=O)c3ccccc3NS(=O)(=O)c3ccc(F)c(F)c3)n2)cc1,65% (active),
COc1ccc(C)cc1-n1nnnc1SCC1CCCO1 (configuration not stated),1% (inactive),
CCCn1c(=O)c2ccccc2n2c(SCN3C(=O)c4ccccc4C3=O)nnc12,0.3% (inactive),
O=C(O)c1ccccc1-c1ccc(/C=C2\SC(=O)N(c3ccccc3)C2=O)o1,11% (inactive),
CC(=O)Nc1cccc(CNCc2cccc(NC(C)=O)c2)c1,-0.7% (inactive),
COc1ccc(/C=C2/SC(=S)N(Cc3ccccc3)C2=O)cc1O,-3.1% (inactive),
CCOc1ccc(NC(=O)CN(C)C(=O)c2cccnc2SC)cc1OCC,0.9% (inactive),
O=C(NC1CCCC1)C(c1cccs1)N(C(=O)c1csnn1)c1ccccc1F (configuration not stated),0.9% (inactive),
O=C(Nc1cccc(C(=O)Nc2ccc(Cl)cn2)c1)c1ccccc1,7.8% (inactive),
Oc1c(Br)cc(Br)cc1/C=N/n1c(-c2ccccc2)n[nH]c1=S,20.3% (inactive),
